Where only a bound is given, the exact number is not on record here.

Data on 60 compounds can be found in ChEMBL document CHEMBL3988442, “University of Dundee, Small-Polar-MMV Screening Library” (2021).

In this test the target is T1, Methionyl-tRNA synthetase, putative (Leishmania donovani (strain BPK282A1)) (UniProt E9BF75).
T1 sequence (whole entry): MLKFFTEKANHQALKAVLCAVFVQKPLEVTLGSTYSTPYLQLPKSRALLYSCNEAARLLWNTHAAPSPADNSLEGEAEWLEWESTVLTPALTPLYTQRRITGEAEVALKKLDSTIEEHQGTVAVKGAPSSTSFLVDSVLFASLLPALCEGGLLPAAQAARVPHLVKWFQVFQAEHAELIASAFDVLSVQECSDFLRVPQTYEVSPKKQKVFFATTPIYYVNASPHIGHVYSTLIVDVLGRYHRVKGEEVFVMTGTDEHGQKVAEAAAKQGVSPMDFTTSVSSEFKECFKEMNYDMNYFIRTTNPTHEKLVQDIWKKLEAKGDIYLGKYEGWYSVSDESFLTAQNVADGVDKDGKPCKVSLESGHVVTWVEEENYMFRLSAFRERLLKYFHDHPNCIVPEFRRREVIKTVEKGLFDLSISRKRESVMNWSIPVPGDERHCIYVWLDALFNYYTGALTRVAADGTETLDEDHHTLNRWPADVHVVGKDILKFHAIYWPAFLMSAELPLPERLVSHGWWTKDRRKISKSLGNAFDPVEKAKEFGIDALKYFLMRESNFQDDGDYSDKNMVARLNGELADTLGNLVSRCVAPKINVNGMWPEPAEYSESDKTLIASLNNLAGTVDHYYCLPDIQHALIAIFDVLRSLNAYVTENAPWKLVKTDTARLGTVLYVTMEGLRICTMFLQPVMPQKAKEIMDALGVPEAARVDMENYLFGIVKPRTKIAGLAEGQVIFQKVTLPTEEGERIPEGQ
Nature of the test: Leishmania donovani Methionine tRNA synthetase (LdMetRS):v7. Dose response assay. It is filed as functional. On the set-up: conc 80 nM, time 150 minutes.

`CN(CCO)c1ccnc(Nc2ccc(F)c(F)c2)n1`: the PXC50 (BOTTOM 0.294483603, HILLSLOPE 0.87168646, MAX_EFFECT 90.28037383, TOP 97.37088088) amounted to 5.27. On to `Clc1cc(Cl)cc(NCc2ccccn2)c1`, for which the PXC50 (BOTTOM 0.466583915, HILLSLOPE 0.636268233, MAX_EFFECT 51.05162524, TOP 100.0) turned out to be 2.71.

`Cn1ncc2c(NCCO)nc(Nc3cccc(Cl)c3)nc21` returned a PXC50 (BOTTOM 2.482705833, HILLSLOPE 1.074607965, MAX_EFFECT 81.43133462, TOP 87.71460066) of 5.07. For the setting “BOTTOM 4.327233824, HILLSLOPE 1.310483513, MAX_EFFECT 62.26415094, TOP 64.55009742”, `Cn1ncc2c(NC3CCC3)nc(Nc3ccc(F)c(F)c3)nc21` returned a PXC50 of 5.13. In turn, `OCCCNc1ccnc(Nc2ccc(F)c(F)c2)n1` gave a PXC50 (BOTTOM 8.063501062, HILLSLOPE 0.925044522, MAX_EFFECT 61.50943396, TOP 93.0681126) of 4.25. `Clc1cc(Cl)cc(NCc2ncc[nH]2)c1` had a PXC50 (BOTTOM -1.539697056, HILLSLOPE 1.029999783, MAX_EFFECT 60.61185468, TOP 100.0) of 2.93. Where the note is “MAX_EFFECT 1.111111111”, `CCn1c(NC(=O)Nc2ccccc2OC)nc2ccccc21` registered a PXC50 of under 4. With `NS(=O)(=O)c1cccnc1Nc1cccc(F)c1`, the PXC50 (MAX_EFFECT 1.518026565) is under 4. On the same count and under the same terms, next, `NS(=O)(=O)c1cccnc1Nc1ccc(F)cc1`: under 4.

For the compound `COc1cccc(NC(=O)Nc2ccccc2OC)c1`, for the setting “MAX_EFFECT 2.056074766”, the PXC50 is under 4. `Cn1ncc2c(NC3COC3)nc(Nc3ccc(F)c(F)c3)nc21` came in with a PXC50 (MAX_EFFECT 2.264150943) of under 4. Compound `CN(C)CCNc1nc(NCCO)c2cnn(C)c2n1` came in with a PXC50 (MAX_EFFECT 2.277039848) of under 4. Take `COc1ccccc1NC(=O)Nc1c[n+]([O-])ccc1OC`: the PXC50 (MAX_EFFECT 3.018867925) is under 4.

Turning to `NS(=O)(=O)c1cccnc1Nc1cccc(O)c1`, the PXC50 (MAX_EFFECT 3.333333333) is under 4.

Turning to `Cn1ncc2c(NCCO)nc(NCc3ccccc3)nc21`, where the note is “MAX_EFFECT 4.528301887”, the PXC50 is under 4. In turn, `C[C@H](CO)Nc1ccnc(Cl)n1` returned a PXC50 (MAX_EFFECT 5.046728972) of under 4. With `CN(CCO)c1nccc(Cl)n1`, the PXC50 (MAX_EFFECT 5.046728972) was under 4. Regarding `NS(=O)(=O)c1cccnc1Nc1ccc(O)cc1`, for the setting “MAX_EFFECT 5.185185185”, the PXC50 was under 4. As for `COc1ccccc1NC(=O)Nc1nn(C)c2ccccc12`, for the setting “MAX_EFFECT 5.420560748”, the PXC50 is under 4.

Consider `Cn1c(NC(=O)Nc2ccccc2Cl)nc2ccccc21`, for which the PXC50 (MAX_EFFECT 5.925925926) was under 4. For the compound `C[C@H](CO)Nc1nccc(Nc2ccc(F)c(F)c2)n1`, the PXC50 (MAX_EFFECT 6.165703276) is under 4.

Where the note is “MAX_EFFECT 6.165703276”, `NS(=O)(=O)c1cccnc1Nc1cc(C(=O)O)cc(C(F)(F)F)c1` returned a PXC50 of under 4.

`C[C@@H](CO)Nc1nccc(Cl)n1` returned a PXC50 (MAX_EFFECT 6.91588785) of under 4. With `OCCCNc1ccnc(Cl)n1`, where the note is “MAX_EFFECT 7.32177264”, the PXC50 was under 4. As for `Cc1cc(CNc2cc(Cl)cc(Cl)c2)no1`, the PXC50 (MAX_EFFECT 7.456978967) was under 2.7.

For the compound `Cc1cc(Nc2ncccc2S(N)(=O)=O)cc(C(F)(F)F)c1`, the PXC50 (MAX_EFFECT 10.97804391) is under 4. `COc1cc(NC(=O)c2cccs2)c2ncccc2c1` registered a PXC50 (MAX_EFFECT 11.11111111) of under 4. As to `c1ccc(-c2nc(N3CCOCC3)c3sccc3n2)cc1`, the PXC50 (MAX_EFFECT 16.2962963) was under 4. Where the note is “MAX_EFFECT 17.78202677”, `Clc1cc(Cl)cc(CNCC2CCOCC2)c1` yielded a PXC50 of under 2.7. `CC(NCc1cc(Cl)cc(Cl)c1)C1CCS(=O)(=O)CC1` (stereo not given) registered a PXC50 (MAX_EFFECT 19.31166348) of under 2.7.

Under “MAX_EFFECT 19.53578337”, `COc1cccc(NC(=O)N2CCOc3ccccc32)c1` gave a PXC50 of under 4.

Take `COc1ccccc1NC(=O)NC1CCCCC1`: the PXC50 (MAX_EFFECT 21.47001934) was under 4.

Regarding `Cc1cnn(C)c1CNc1cc(Cl)cc(Cl)c1`, the PXC50 (MAX_EFFECT 23.51816444) was under 2.7. `Clc1cc(Cl)cc(CNCc2cccnc2)c1`: under “MAX_EFFECT 23.51816444”, the PXC50 was under 2.7. In turn, `Cn1ncc2c(N3CCCCC3)nc(Nc3ccccc3)nc21` showed a PXC50 (MAX_EFFECT 27.40740741) of under 4. As to `OCCCNc1ccnc(Nc2cccc(F)c2)n1`, the PXC50 (MAX_EFFECT 28.51637765) is under 4. In turn, `C[C@@H](CO)Nc1ccnc(Nc2ccc(F)c(F)c2)n1` gave a PXC50 (MAX_EFFECT 40.46242775) of under 4. The compound `C[C@H](CO)Nc1ccnc(Nc2cccc(C(F)(F)F)c2)n1` showed a PXC50 (MAX_EFFECT 43.93063584) of under 4. `COc1cccc(NC(=O)N2CCCc3ccccc32)c1`: the PXC50 (MAX_EFFECT 45.28301887) was under 4. `O=c1nc(NCCCNC2CCOc3c(Cl)cc(Cl)cc32)[nH]c2ccccc12` (stereo not given) came in with a PXC50 (BOTTOM 1.104460677, HILLSLOPE 1.218727258, MAX_EFFECT 102.5925926, TOP 101.9327021) of 6.05.

`OCCNc1ccnc(Nc2ccc(F)c(F)c2)n1` yielded a PXC50 (BOTTOM 2.684604701, HILLSLOPE 0.866541634, MAX_EFFECT 62.24299065, TOP 102.5858947) of 4.2. Consider `Cn1ncc2c(NC3CCCC(O)C3)nc(Nc3ccc(F)c(F)c3)nc21` (stereo not given), for which the PXC50 (BOTTOM 4.828241924, HILLSLOPE 1.003842691, MAX_EFFECT 77.73584906, TOP 90.35664451) is 4.76. As for `Cn1ncc2c(NC3CCOC3)nc(Nc3ccc(F)c(F)c3)nc21` (stereo not given), the PXC50 (BOTTOM 7.395126545, HILLSLOPE 0.941646955, MAX_EFFECT 86.79245283, TOP 90.65244752) came out at 5.1. In the case of `Clc1cc(Cl)cc(NCc2c[nH]cn2)c1`, where the note is “BOTTOM -1.936831904, HILLSLOPE 1.590281355, MAX_EFFECT 96.5583174, TOP 100.0”, the PXC50 was found to be 3.41. In turn, `CN(CCO)c1ccnc(Nc2cccc(C(F)(F)F)c2)n1` had a PXC50 (BOTTOM -8.924411722, HILLSLOPE 0.906080231, MAX_EFFECT 87.09055877, TOP 92.74987259) of 5.38.

As for `OCCNc1nccc(Cl)n1`, for the setting “MAX_EFFECT 0.560747664”, the PXC50 was under 4. `CN(CCO)c1ccnc(Cl)n1` showed a PXC50 (MAX_EFFECT 1.682242991) of under 4. As for `Cn1cc(C(=O)N2CCc3ccccc32)c2ccccc21`, under “MAX_EFFECT 1.851851852”, the PXC50 is under 4.

`NS(=O)(=O)c1cccn2c1nc1cccnc12` yielded a PXC50 (MAX_EFFECT 1.851851852) of under 4. Consider `C[C@@H](CO)Nc1ccnc(Cl)n1`, for which the PXC50 (MAX_EFFECT 3.177570093) is under 4. The compound `OCCNc1ccnc(Cl)n1` returned a PXC50 (MAX_EFFECT 3.551401869) of under 4. In turn, `Cn1ncc2c(NCCO)nc(NCCO)nc21` returned a PXC50 (MAX_EFFECT 3.795066414) of under 4. For the compound `CC(C)Nc1nc(NCCO)c2cnn(C)c2n1`, the PXC50 (MAX_EFFECT 5.313092979) was under 4. With `OCCNc1nccc(Nc2ccc(F)c(F)c2)n1`, the PXC50 (MAX_EFFECT 5.420560748) was under 4. As for `COc1ccc(Nc2ncccc2S(N)(=O)=O)cc1C(F)(F)F`, where the note is “MAX_EFFECT 5.780346821”, the PXC50 is under 4. Take `COc1ccncc1NC(=O)N1CCOc2ccccc21`: the PXC50 (MAX_EFFECT 6.037735849) was under 4. For the setting “MAX_EFFECT 6.168224299”, `COc1ccccc1NC(=O)Nc1ccn(C)n1` yielded a PXC50 of under 4.

For the compound `N#Cc1c(N)nc(-c2ccccc2)nc1C(F)(F)F`, under “MAX_EFFECT 6.666666667”, the PXC50 was under 4. Under “MAX_EFFECT 6.79245283”, `COC(=O)c1ccc(OC)c(NC(=O)N2CCCc3ccccc32)c1` had a PXC50 of under 4.

For `NS(=O)(=O)c1cccnc1NC1CCCC1`, the PXC50 (MAX_EFFECT 6.986027944) is under 4.
